The text below walks through data of PubChem BioAssay (Tox21).

Assay [1] is described as follows: qHTS assay for small molecule agonists of the p53 signaling pathway (AID 651631; calls by dose curve; also: nearly all actives have a fitted effect of over 15% in size). A digest of the protocol:
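Beta-lactamase reporter activity under p53 response elements was quantified in HCT-116 cells by FRET fluorescence, following 16 h incubation with test compounds at 37 °C and 2 h substrate development at room temperature.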
In general terms: In qHTS, concentration-response curves come from the screen itself.

Assay [2] in a line: qHTS assay for small molecules that induce genotoxicity in human embryonic kidney cells expressing luciferase-tagged ATAD5 (AID 651632). Also: nearly all actives have a fitted effect of over 15% in size. A digest of the protocol:
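Test compounds were delivered by pin tool onto HEK293T reporter cells (2,000/well) expressing ATAD5 fused to luciferase. After 16 hr at 37C, 5% CO2, Amplite was added for 30 min at room temperature and luminescence was measured.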

Assay [3] is described as follows: qHTS assay for small molecule agonists of the p53 signaling pathway - cell viability (AID 651633; calls by dose curve;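 also: p53RE-bla HCT reporter cells with a stable beta-lactamase p53 reporter; series mostly up to about 83 µM; nearly all actives have a fitted effect of over 30% in size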). Put shortly:
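p53RE-bla cells, seeded at 4,000 per well and rested 5 h at 37 C/5% CO2, received compounds in DMSO for 16 h at 37 C. CellTiter-Glo was then added, and luminescence was read after 30 min at room temperature to gauge cytotoxicity.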

Assay [4] in a line: qHTS assay for small molecules that induce genotoxicity in human embryonic kidney cells expressing luciferase-tagged ATAD5 - cell viability (AID 651634; calls by dose curve; also: nearly all actives have a fitted effect of over 25% in size). Put shortly:
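Quantitative high-throughput format. HEK293T cells expressing ATAD5 fused to luciferase were plated at 2,000 cells/well and treated 15.5 hr with compound versus DMSO. Viability was determined by fluorescent live-cell protease substrate, 30 min at 37C.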

The nature of assay [5]: qHTS assay for small molecule disruptors of the mitochondrial membrane potential - cell viability (AID 720634; calls by dose curve;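 also: human HepG2 liver cancer cells; series mostly up to about 83 µM; nearly all actives have a fitted effect of over 20% in size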). Put shortly: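 Same-well counter-screen: following the MMP dye addition, CellTiter-Glo was added to 1 hr compound-treated HepG2 cells and luminescence read after 30 min at room temperature.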
Assay [6] can be described thus: qHTS assay for small molecule disruptors of the mitochondrial membrane potential (AID 720635). Also: potency is read from the fitted curve at half-maximal effect. Put shortly:
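HepG2 cells (2,000/well) attached overnight at 37C, then took compound for 1 hr at 37C, 5% CO2. Mito-MPS dye was added for 30 min; fluorescence was read at 490/535 nm (monomers) and 540/590 nm (aggregates).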

Assay [7] in a line: qHTS assay to test for compound auto fluorescence at 590 nm (red) in HepG2 cells (AID 720674). Put shortly: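 Rose Bengal sodium served as the red fluorophore standard. HepG2 monolayers (overnight attachment, MEM with 10% FBS) were exposed to test compounds for 1 hr at 37 C and read at Ex 540/Em 590 nm.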
Assay [8] in a line: qHTS assay to test for compound auto fluorescence at 535 nm (green) in HepG2 cells (AID 720675).
A short description of assay [9]: qHTS assay to test for compound auto fluorescence at 460 nm (blue) in HEK293 cells (AID 720678). A digest of the protocol: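 HEK293 cells (2,000 per well, medium with 10% dialyzed FBS) attached for 4-5 hr at 37C, then received compound and stood overnight at 37C, 5% CO2. Blue fluorescence was read at Ex/Em 405/460 nm and expressed relative to triamterene.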
Assay [10] is described as follows: qHTS assay to test for compound auto fluorescence at 590 nm (red) in HEK293 cells (AID 720679). Put shortly: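 HEK293 cells (2,000/well, medium with 10% dialyzed FBS) attached for 4-5 hr at 37C, received 23 nL compound and were incubated overnight at 37C, 5% CO2. Red fluorescence was then read at 540/590nm Ex/Em, referenced to Rose Bengal sodium.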
The nature of assay [11]: qHTS assay to test for compound auto fluorescence at 535 nm (green) in HEK293 cells (AID 720680).
Assay [12] in a line: qHTS assay to test for compound auto fluorescence at 460 nm (blue) in HEK293 cell free culture (AID 720681). A digest of the protocol:
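Test compounds were pinned into cell-free culture medium (DMEM with 10% FBS) and fluorescence was read directly at Ex/Em 405/460 nm. Signals were expressed as fluorescence equivalents of triamterene, with DMSO vehicle as control.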

Assay [13] is described as follows: qHTS assay to test for compound auto fluorescence at 535 nm (green) in HEK293 cell free culture (AID 720682). Put shortly:
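Each library compound, or DMSO control, is added by pintool to medium alone, comprising DMEM and 10% FBS. Emission at 535 nm following 485 nm excitation is quantified against fluorescein.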

Assay [14] is described as follows: qHTS assay to test for compound auto fluorescence at 590 nm (red) in HEK293 cell free culture (AID 720683). A digest of the protocol:
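Tox21 10K library compounds were pinned into cell-free DMEM with 10% FBS and fluorescence was read at excitation 540 nm. Activity is expressed as Rose Bengal sodium equivalency.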

Assay [15] can be described thus: qHTS assay to test for compound auto fluorescence at 460 nm (blue) in HepG2 cell free culture (AID 720685). A digest of the protocol: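 Cell-free plates of MEM plus 10% FBS received 23 nL compound or DMSO vehicle; blue-channel (405/460 nm) intensity scored against triamterene as reference fluorophore.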
The nature of assay [16]: qHTS assay to test for compound auto fluorescence at 535 nm (green) in HepG2 cell free culture (AID 720686).
The nature of assay [17]: qHTS assay to test for compound auto fluorescence at 460 nm (blue) in HepG2 cells (AID 720687). Put shortly: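 Cells (2,000/well in MEM with 10% FBS) attached overnight at 37 C, then were exposed to compound or DMSO for 1 hr at 37 C, 5% CO2. Fluorescence read at Ex/Em 405/460 nm, expressed as triamterene-equivalent signal.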
For assay [18], the target named is Glucocorticoid receptor (Homo sapiens) (UniProt P04150). Put plainly: qHTS assay to identify small molecule agonists of the glucocorticoid receptor (GR) signaling pathway (AID 720691; active = well fitted activation curve with a large enough effect in the signal ratio in the repeat runs, not every such curve was filed as active; the % refers to the signal ratio). Put shortly:
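A HeLa cervical cancer line expressing GR and a glucocorticoid response element-driven beta-lactamase gene is treated with compounds for 18 h; LiveBLAzer B/G FRET substrate is then applied and fluorescence read.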

The nature of assay [19]: qHTS assay to test for compound auto fluorescence at 590 nm (red) in HepG2 cell free culture (AID 720684). Put shortly: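 Readout: intrinsic compound fluorescence at 590 nm emission after 540 nm excitation, scaled to Rose Bengal sodium. Matrix was cell-free MEM with 10% FBS; DMSO vehicle wells served as control.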
For assay [20], the target named is Glucocorticoid receptor (Homo sapiens) (UniProt P04150). Put plainly: qHTS assay to identify small molecule antagonists of the glucocorticoid receptor (GR) signaling pathway (AID 720692; active = well fitted inhibition curve with a large enough effect in the signal ratio in the repeat runs, not every such curve was filed as active; the % refers to the signal ratio). Put shortly: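 GRE-bla HeLa line, dex-stimulated (5 nM final). Compound exposure 18 h, 37 C. Beta-lactamase FRET read after 2 h RT substrate.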

Structures are written as SMILES. Values without a mark were called inactive. Results filed as inconclusive are left out. Activity calls are given as the source filed them. Unless noted, calls follow the shape of the dose curve; as a rule, active = well fitted curve in the direction sought with a large enough effect in the repeat runs; inconclusive = weak or mixed curves; inactive = no such curve, though single readings can be large; an effect the other way counts as inactive or inconclusive.

Chain of Glucocorticoid receptor (Homo sapiens) (P04150 whole entry, looked up): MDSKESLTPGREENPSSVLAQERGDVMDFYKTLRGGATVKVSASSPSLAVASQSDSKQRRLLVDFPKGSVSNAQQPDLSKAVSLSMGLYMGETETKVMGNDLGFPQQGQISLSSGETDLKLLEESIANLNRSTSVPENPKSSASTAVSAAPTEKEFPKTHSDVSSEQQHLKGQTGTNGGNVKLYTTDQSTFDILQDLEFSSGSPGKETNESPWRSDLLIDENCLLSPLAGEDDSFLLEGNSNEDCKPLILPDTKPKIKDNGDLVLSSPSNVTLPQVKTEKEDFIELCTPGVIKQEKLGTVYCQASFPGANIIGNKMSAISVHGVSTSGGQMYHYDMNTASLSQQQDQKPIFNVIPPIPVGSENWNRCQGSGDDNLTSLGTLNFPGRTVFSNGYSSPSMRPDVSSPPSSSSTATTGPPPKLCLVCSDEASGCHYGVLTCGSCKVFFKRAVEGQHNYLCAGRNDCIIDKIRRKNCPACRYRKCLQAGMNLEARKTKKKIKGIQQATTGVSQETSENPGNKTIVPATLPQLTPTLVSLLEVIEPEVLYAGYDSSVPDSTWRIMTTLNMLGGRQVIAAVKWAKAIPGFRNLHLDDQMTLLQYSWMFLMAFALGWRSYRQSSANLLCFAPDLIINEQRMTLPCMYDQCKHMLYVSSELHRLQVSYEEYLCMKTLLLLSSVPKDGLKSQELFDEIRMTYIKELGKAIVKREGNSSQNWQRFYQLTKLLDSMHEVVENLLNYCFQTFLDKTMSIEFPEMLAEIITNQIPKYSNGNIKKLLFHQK

For `Nc1ccncc1N`, the Potency entry in assay [1], in assay [2], in assay [3], in assay [4], in assay [6] and in assay [18] was “inactive” in each case. The molecule was classed as inactive in [5], in assay [7], in [8], in assay [9], in assay [10] and in assay [11]. For the same molecule, the molecule was classed as inactive in assay [12], in assay [13], in assay [14], in [15], in assay [16] and in assay [17].

Consider `O=C(O)CCSCCC(=O)O`, for which the Potency entry in [1], in assay [2], in assay [3], in assay [4], in assay [6] and in assay [18] was “inactive” each time. Moreover, the Potency result in assay [20] is “inactive”. Moreover, the call in [5], in assay [7], in [8], in assay [9], in assay [10] and in assay [11] was inactive. The call in assay [12], in assay [14], in [19], in assay [15], in [16] and in [17] was inactive.

Take `C=C(C)C(=O)OCC1CCCO1` (stereo not given): the Potency result in assay [1], in assay [2], in assay [3], in assay [4], in [6] and in assay [18] was “inactive” each time. Also, the molecule was classed as inactive in [5], in [7], in assay [8], in assay [9], in assay [10] and in [11]. Besides, the molecule was called inactive in assay [12], in assay [13], in assay [14], in [19], in [16] and in assay [17].

Regarding `C[C@H]1C[C@H]2[C@@H]3CCC4=CC(=O)C=C[C@]4(C)[C@H]3C(=O)C[C@]2(C)[C@@]1(O)C(=O)CO`, the Potency entry in [1], in assay [2], in assay [3], in assay [4], in assay [6] and in assay [18] was “inactive” throughout. The call in assay [5], in assay [7], in assay [8], in assay [9], in assay [10] and in [11] was inactive. The molecule was classed as inactive in [12], in [13], in assay [14], in assay [19], in [15] and in assay [16]. Besides, in assay [17], the result was inactive.

As for `CC(C)(C)OC(=O)c1cccc(N)c1`, the Potency entry in assay [1], in [2], in assay [3], in assay [4], in assay [18] and in assay [20] was “inactive” throughout. Moreover, the call in assay [5], in assay [7], in assay [8], in [9], in assay [10] and in [11] was inactive. For the same molecule, the result in assay [12], in assay [14], in assay [19], in assay [15], in assay [16] and in assay [17] was inactive. Further, in assay [6], the Potency was 35.3 µM (active).

Turning to `C=CC(C)(CCC=C(C)C)OC(=O)CC` (stereo not given), the Potency entry in assay [1], in assay [2], in [3], in assay [4], in [6] and in [20] was “inactive” in each case. Further, the molecule was called inactive in assay [5], in assay [7], in [8], in assay [9], in assay [10] and in assay [11]. The molecule was called inactive in [12], in assay [13], in assay [14], in assay [19], in assay [15] and in assay [16]. Further, the result in [17] was inactive.

With `O=C(CO)[C@@H](O)[C@H](O)[C@H](O)CO`, the Potency result in assay [1], in assay [2], in assay [3], in assay [4], in assay [6] and in assay [18] was “inactive” throughout. In addition, in assay [20], the Potency entry was “inactive”. The call in [5], in [7], in assay [8], in [9], in [10] and in [11] was inactive. The outcome in assay [12], in assay [13], in assay [14], in assay [19] and in [16] was inactive.
